Molecules are shown by their SMILES.

The test deals with Glucose transporter (Leishmania mexicana) (UniProt O61059). Briefly: ST_JUDE_LEISH: Cytotoxicity at 2uM final concentration against transgenic Leishmania Mexicana promastigotes LmGT2 that are glucose transport deficient and complemented with the L. Mexicana glucose transporter 2. Activity is measured by DNA content using SYBR green in vitro. In kind it is functional.
For the compound `CCOc1ccc(/C=C/C(=O)Nc2cccc3c2CCN(C)C3)cc1`, the inhibition stood at 6.27%.

Turning to `c1cc(CN2CCN(CCN3CCOCC3)CC2)cc(-c2ccc(-c3nc4ccccc4[nH]3)cc2)c1`, the inhibition came to 9.58%.

Regarding `Cc1nn(-c2ccccc2)nc1C(=O)N(Cc1ccc(-c2ccc(CNCCc3ccc(S(C)(=O)=O)cc3)cn2)cc1)C(C)CN(C)C` (stereo unspecified), the inhibition was 3.9%.

As for `O=C(NC1CCN(CC2(c3ccc(Cl)cc3)CCCCC2)CC1)c1cc[nH]n1`, the inhibition amounted to 3.61%.

For `CC1CCc2c(C(=O)Nc3c(F)cc(F)cc3Br)csc2C1` (stereo unspecified), the inhibition is -0.61%.

Turning to `CCN(CC)CCN(Cc1ccc(-c2ccc(C(F)(F)F)cc2)cc1)C(=O)Cn1c(CCc2ccccc2F)nc(=O)c2ccccc21`, the inhibition stood at 2.3%.

Consider `CCN(CC)CCN(Cc1ccc(-c2ccc(C(F)(F)F)cc2)cc1)C(=O)c1c[nH]c2ccc(Br)cc12`, for which the inhibition came out at 2.1%.

For the compound `CCn1c(-c2nonc2N)nc2c(-c3cccc(NC(=O)Nc4cccc(C(F)(F)F)c4)c3)ncc(OCCCN)c21`, the inhibition is 0.62%.

Regarding `COc1ccc(-n2nc(C(=O)NCCC3=CCCCC3)c3ccccc3c2=O)cc1`, the inhibition was -0.39%.

With `O=C(Nc1ccc(Oc2ccccc2)cc1)N(CCN1CCCC1)Cc1ccc(-c2ccc(CN3CCNCC3)cc2)cc1`, the inhibition was determined as 0.38%.

As for `CCCC(C(=O)OCCN(CC)CC)(c1ccc(Cl)cc1)c1ccc(Cl)cc1`, the inhibition amounted to 7.04%.

On to `O=C(CCc1nc2c(cnn2-c2ccccc2)c(=O)[nH]1)NC1CCSc2ccccc21` (stereo unspecified), for which the inhibition was -2.08%.

`Cc1cc(NS(=O)(=O)c2cccc(C(C)N3CCC(N4CCCC4)CC3)c2)ccc1C(C)C` (stereo unspecified): the inhibition is 1.55%.

On to `CC(C)CCNC(=O)C1Cc2c([nH]c3ccc(Br)cc23)C2(CCN(CCc3ccccc3)CC2)N1` (stereo unspecified), for which the inhibition stood at 0.26%.

For `Fc1ccc2[nH]c3c(NCCCN4CCOCC4)ncnc3c2c1`, the inhibition is -0.69%.

As to `CCS(=O)(=O)c1ccc(-c2cnc3[nH]cc(-c4ccc(N)cc4)c3c2)cc1`, the inhibition amounted to 16.2%.

Consider `O=C(C=Cc1ccc(Cl)c(Cl)c1)NCCCCCN1CCC(CCCNS(=O)(=O)c2ccc(Br)cc2)CC1`, for which the inhibition came to 4.73%.

For `O=C(Nc1ccc(F)cc1)c1cnc(N2CCN(c3ccncc3)CC2)c(Cl)c1`, the inhibition came out at 3.86%.

Consider `COc1ccc(CNCc2ccccc2)cc1-c1ccc(S(=O)(=O)NCCN2CCCC2)c(C)c1`, for which the inhibition was 2.34%.

In the case of `O=C(CCc1c[nH]cn1)Nc1cccc(-c2ccc(-c3nc4ccccc4[nH]3)cc2)c1`, the inhibition was 6.77%.

Regarding `CN(C)CCCN1CCN(C(=O)c2cccc(-c3noc(C(F)(F)F)n3)c2)CC1`, the inhibition is 3.7%.

As for `COc1cccc(CNC(=O)c2cc(CNCc3ccccc3)ccc2-c2cccc(CNCc3ccc(-c4ccccc4)cc3)c2)c1`, the inhibition is 6.21%.

Take `COc1cc(Cc2cnc(N)nc2N)c2c(c1OC)OC(C)C=C2` (stereo unspecified): the inhibition came to 2.25%.

On to `CCN(CC)CCCSc1ccc(-c2ccc(SCCCN(CC)CC)cc2)cc1`, for which the inhibition amounted to 78.2%.

Turning to `N=C(N)CCN(Cc1ccccc1)c1ccc(Cl)cc1`, the inhibition is -1.35%.

For the compound `CC(C)(C)OC(=O)NCCc1cccc(-c2c[nH]c3ncc(-c4cccc(NS(C)(=O)=O)c4)cc23)c1`, the inhibition was found to be 7.65%.

As usually defined, the inhibition is the change of the read-out against control, counted positive when it falls.

These data come from ChEMBL document CHEMBL3433997, “St. Jude Leishmania screening dataset” (2016).
